Assay outcomes as filed in PubChem BioAssay.
The list is not random: actives were taken first. Their share in the collection is about 4.2%.
NALP3 yeast inh – NALP3 inflammasome inhibitors in reconstituted yeast, primary screen, luminescence, uHTS; Yeast reconstituted NLRP3/ASC/caspase-1, beta-gal luminescence, 24 h; inhibition, % at 10 µM; 330,000 compounds, 0.39% hits; AID 2825, 2010;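 active means inhibition of 50% or more; inactive means inhibition below 50%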
tim23-1 inh – growth inhibitors of tim23-1 mutant yeast, primary screen, luminescence, uHTS; S. cerevisiae tim23-1 growth, BacTiter-Glo luminescence, 24 h; inhibition, % at 20 µM; 330,000 compounds, 1.3% hits;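 active means growth inhibition of the mutant yeast at or above 50%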;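 further: temperature-sensitive mutant grown at 25 °C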
V-ATPase pH – regulators of yeast V-ATPase proton pumping, primary screen, pHLuorin cytosolic pH fluorescence; S. cerevisiae; response, % at 10 µM; 350,000 compounds, 0.37% hits; AID 504577, 2011; in the data active means response mostly above about 7.3%, no sharp cut-off; inactive means mostly below about 5.4%; further: actives read high
tim10-1 inh – growth inhibitors of tim10-1 mutant yeast, primary screen, luminescence, uHTS; S. cerevisiae tim10-1 ts strain growth, BacTiter-Glo, 24 h; inhibition, % at 20 µM; 330,000 compounds, 2.2% hits; AID 463190, 2010;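 active means inhibition of at least 40%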;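 further: mutant grown at 25 °C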
TIM10 inh – growth inhibitors of isogenic TIM10 control yeast, primary screen, counter-screen for tim10-1 yeast inhibitor project, luminescence, uHTS; 330,000 compounds, 1.4% hits; S. cerevisiae TIM10 strain growth, BacTiter-Glo luminescence, 24 h; inhibition, % at 10 µM;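 active means inhibition of 40% or more at the single tested concentration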;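 further: wild-type TIM10 isogenic control strain grown at permissive 25 °C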
NALP1 inh – NALP1 inflammasome inhibitors in reconstituted yeast, colorimetric, S. cerevisiae, triplicate retest; S. cerevisiae NALP1/ASC/caspase-1 growth, X-gal OD620, 72 h; inhibition, % at 10 µM; 280,000 compounds, 0.61% hits; AID 2071, 2009; in the data active means inhibition mostly above about 24%, no sharp cut-off; inactive means mostly below about 32%
tim23-1 confirm – tim23-1 mutant yeast growth inhibitors, confirmation, luminescence, single concentration. shares compounds with tim23-1 inh. S. cerevisiae tim23-1 growth, BacTiter-Glo luminescence, 24 h. inhibition, % at 20 µM. 4,400 compounds, 83% hits. AID 463218, 2010;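 active means inhibition above about 39% in either of two replicate wells at 20 µM, limit read from the data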;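 further: temperature-sensitive tim23-1 mutant grown at 25 °C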
VATPase regulator – yeast V-ATPase proton pumping modulators, confirmation, S. cerevisiae, pH-sensitive GFP, second cherry-pick | shares compounds with V-ATPase pH | S. cerevisiae pHLuorin cytosolic pH, V-ATPase proton transport | response, % at 10 µM | 980 compounds, 2% hits | AID 602197, 2012; in the data active means response above about 24%
Hits are given with their value; . = inactive; / = no result shown.

SMILES	NALP3 yeast inh	tim23-1 inh	V-ATPase pH	tim10-1 inh	TIM10 inh	NALP1 inh	VATPase regulator	others
Cc1cc(C)n2nc(SCC(=O)NC(=O)c3ccccc3Cl)nc2n1	.	.	9.8	.	.	/	.
CCOC(=O)Cn1c(=O)c(-c2ccccc2NCc2ccccc2)nc2ccccc21	.	.	.	.	.	/	.
O=C(Nc1ccccc1OC(F)F)c1ccccc1	.	.	11	.	.	.	.
c1cnc(N2CCN(c3nc4ccccc4n4cnnc34)CC2)nc1	.	.	.	.	.	.	/
CNC(=O)c1ccsc1NC(=O)CCS(=O)(=O)c1ccc(Cl)cc1	.	.	.	.	.	/	/
O=C(NCC1(N2CCCCC2)CCCCC1)c1ccc(S(=O)(=O)N2CCCC2)cc1	.	.	7.8	.	.	.	.
C=C1C(=O)O[C@@]23[C@H]1CC[C@@H](C)[C@@H]2CC[C@@]1(C)O[C@@H]31	.	.	23	.	.	/	.
COc1cc(OC)cc(C(=O)Nc2ccc3nc4n(c(=O)c3c2)CCCCC4)c1	.	.	.	.	.	.	/
Cc1ccc(NS(=O)(=O)c2cccc(C(=O)NCC(c3cccs3)N(C)C)c2)cc1 (configuration not stated)	.	.	.	.	.	.	/
CC(=O)Nc1ccc(S(=O)(=O)NC2(C(F)(F)F)N=C(c3ccccc3)NC2=O)cc1 (configuration not stated)	.	.	.	.	.	.	/
Cc1ccc(S(=O)(=O)N2CCOC2CNC(=O)C(=O)NCc2ccc(Cl)cc2)cc1 (configuration not stated)	.	.	.	.	.	.	/
Cn1c2ccc(F)cc2c2nnc(SCC(=O)Nc3cccc(O)c3)nc21	.	.	11	.	.	.	.
C[C@@]12C(=O)Nc3ccc(F)cc3C(=O)N1[C@H]1c3ccccc3OC[C@@H]1[C@@H]2c1ccccc1	.	.	.	.	.	/	/
COc1ccc(-c2c(C)nn3c(N4CCN(Cc5ccccc5)CC4)cc(C)nc23)cc1OC	.	.	.	.	.	.	/
COc1ccc(Cn2c(C)nc([N+](=O)[O-])c2SCC(=O)O)cc1[N+](=O)[O-]	.	55	.	.	.	.	/	tim23-1 confirm=.
CCC(C)NCCCOc1c(C)cc(C)cc1Br (configuration not stated)	.	.	.	.	.	.	/
COc1cccc(CNC(=O)c2cccc(NC3=NC4CS(=O)(=O)CC4S3)c2)c1 (configuration not stated)	.	.	.	.	.	.	/
O=C(/C=C/c1ccc2c(c1)OCCCO2)c1ccc2ccccc2c1O	.	.	.	.	.	.	/
Cc1cc(-c2ccc(Br)s2)nc(-n2cccc2)n1	/	/	.	/	/	.	/
O=C(Cc1ccccc1)NNc1ccc2ccccc2c1	.	.	.	.	.	.	/
CCC(C)NCCOCCOc1ccc(C)cc1Br (configuration not stated)	.	.	36	.	.	.	.
N#C/C(=C\c1ccc([N+](=O)[O-])cc1)c1nc(C2CC2)cs1	.	.	.	.	.	.	/
COc1cc(C(=O)NCc2nnc(SCC(=O)N3CCOCC3)o2)cc(OC)c1OC	.	.	16	.	.	.	.
CCOC(=O)C1CCN(CC(=O)Nc2ccc(OC)c(Cl)c2)CC1	.	.	.	.	.	.	/
CCCN(CCC)S(=O)(=O)c1ccc(C(=O)NCc2ccco2)cc1	.	.	.	.	.	.	/
SMILES	NALP3 yeast inh	tim23-1 inh	V-ATPase pH	tim10-1 inh	TIM10 inh	NALP1 inh	VATPase regulator	others
COC(=O)C1=C(C(=O)OC)[C@@H]2Nc3ccccc3[C@@]23C[C@@H](C(=O)OC)N(C(=O)NC2CCCCC2)C3=N1	.	.	/	.	.	/	/
COc1ccc(/C=C2\CCn3c2nc2cc(C(=O)O)ccc2c3=O)cc1O	.	.	10	.	.	.	.
COc1ccc(NC(=O)c2nc[nH]c2C(=O)N[C@H](C)c2ccccc2)cc1	.	.	.	.	.	/	/
Cc1c(C(c2ccccc2Br)c2c(C)n(C)n(-c3ccccc3)c2=O)c(=O)n(-c2ccccc2)n1C	.	.	.	.	.	.	/
Cc1cc(-c2cc(C(=O)NC3CCCC3)on2)nc(NC2CCCC2)n1	.	.	.	.	.	/	/
COc1ccc(OC)c(CNC(=O)C2CCN(S(C)(=O)=O)CC2)c1	.	.	11	.	.	.	.
O=C(O)c1cc(NC(=O)c2ccc3c(c2)C(=O)N(Cc2ccccc2)C3=O)cc(C(=O)O)c1	.	.	7.6	.	.	.	.
O=C(NCc1ccccc1Cl)c1cc2ccccc2oc1=O	.	.	.	.	.	.	/
O=C(CCSc1ccccc1)N1CCCC1	.	.	.	.	.	.	/
CCOC(=O)c1c(N)sc(C(=O)OC)c1C	.	.	.	.	.	.	/
CN(CC12CC3CC(CC(C3)C1)C2)C(=O)c1ccco1	.	.	.	.	.	.	/
O=C1NC(=S)N/C1=C/c1cccc2ccccc12	.	.	9.1	.	.	.	.
O=c1[nH]c2ccc(Cl)cc2c(-c2ccccc2)c1SC(=S)N1CCOCC1	.	.	.	.	.	.	/
N#Cc1ccccc1OCC(=O)N1CCN(C(=O)c2ccco2)CC1	.	.	.	.	.	.	/
Cc1cccc(Cc2cnc(N3C(=N)SC(C)C3=O)s2)c1 (configuration not stated)	.	.	.	.	.	.	/
COc1ccc(C(=O)Nc2ccc(S(=O)(=O)Nc3nccc(C)n3)cc2)cc1	.	.	.	.	.	.	/
O=C(Nc1ccc(NC(=S)NC(=O)c2ccccc2F)cc1)c1cccs1	.	51.3	.	.	.	.	/	tim23-1 confirm=49.5
Cc1csc2c(SCC(=O)NNC(=O)C(Cl)Cl)ncnc12	.	.	12	.	.	.	.
O=C(c1ccccc1)N1CCN(c2nc3ccc([N+](=O)[O-])cc3s2)CC1	.	.	16	.	.	.	.
O=C1OCCC1Sc1nc2ccccc2c(=O)n1Cc1ccc(F)cc1 (configuration not stated)	.	50	.	.	.	.	/	tim23-1 confirm=.
Cc1ccc(C(=O)OCC(=O)N2CC(=O)Nc3ccccc32)s1	.	.	.	.	.	.	/
CCc1sc(C(=O)NCc2ccco2)cc1Br	.	.	.	.	.	.	/
O=S1(=O)N(Cc2ccccc2F)CCCN1Cc1c(F)cccc1Cl	.	.	9.6	.	.	.	.
